Hits are enriched below; roughly 1.5% of the tested compounds scored in any of these assays.
NOD2 RIPK2 PPI = blocks binding of human NOD2 to RIPK2; O43353; CHO BLA complementation NOD2-RIPK2, CCF4 ratio; inhibition, % at 4.98 µM; actives 0.38% (n = 360,000); AID 624267; in the data active means inhibition above about 21%;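 further: 0% = vehicle only and 100% = reference blocker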
TLR4 MyD88 comp = inhibitors of human TLR4-MyD88 binding. AID 861. inhibition, % at 8.4 µM. O00206+Q99836. HeLa CL3-4 TLR4/MyD88 BLA complementation, FRET ratio. actives 0.18% (n = 200,000); in the data active means inhibition above about 25%;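 further: 0% = vehicle and 100% = reference inhibitor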
TLR9-MyD88 block = blocks human TLR9 binding to MyD88; Q9NR96+Q99836; CHO BLA complementation TLR9-MyD88, CCF4 FRET ratio; inhibition, % at 4.98 µM; actives 0.21% (n = 340,000);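 active means inhibition above the mean over all tested compounds plus 3 SD, cut at about 21% in these data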;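 further: 0% = DMSO only wells and 100% = clavulanate BLA inhibitor control wells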
Myeloid diff MLP = compounds promoting myeloid differentiation | ER-HoxA9 myeloid progenitors, lysozyme-GFP differentiation, flow cytometry | calls only at 10 µM | actives 1% (n = 360,000);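 active means normalized GFP-positive differentiation at or above the plate's own cutoff, the solvent-only control mean plus 3 SD; inconclusive means no clear call, values can overlap the other calls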;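 further: cells exposed to compound for four days before flow analysis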
TLR9-MyD88 cf = confirmation of human TLR9-MyD88 binding inhibitors; shares compounds with TLR9-MyD88 block; CHO TLR9/MyD88 BLA complementation, CCF4 FRET ratio; inhibition, % at 4.98 µM; actives 51% (n = 680); AID 540250;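 active means mean inhibition across three repeats above about 21% taken from the earlier screen, limit read from the data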;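 further: blue over green emission ratio reports constitutive TLR9 MyD88 association via BLA complementation; 0% = DMSO vehicle wells and 100% = clavulanate BLA inhibitor wells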
BLA counter-1 = counter-screen for TLR9-MyD88 inhibitors: non-selective beta-lactamase inhibitors; shares compounds with TLR9-MyD88 block; CHO-BLA cells, CCF4 FRET ratio, BLA reporter; inhibition, % at 4.98 µM; actives 7% (n = 680); AID 540251;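 active means mean inhibition above a 50% cutoff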;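 further: counterscreen of TLR9-MyD88 hits on CMV-driven BLA in CHO-K1 cells; 0% = DMSO alone and 100% = clavulanate blocking BLA; higher means less blue over green ratio so more BLA blockade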
TLR9 CHO cytotox = CHO cell toxicity counter-screen for TLR9-MyD88 inhibitors; inhibition, % at 4.98 µM; TLR9-MyD88 CHO cells cytotoxicity, luminescence; actives 39% (n = 680); shares compounds with TLR9-MyD88 block; in the data active means inhibition above about 11%
Myeloid diff = myeloid differentiation induction | actives 2% (n = 2,300) | shares compounds with Myeloid diff MLP | calls only | AID 651706 | ER-HoxA9 myeloid progenitors, GFP/Mac1 double-positive flow;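 active means share of green or green-and-red cells above 9 and 9% in run 1 or 4 and 3% in run 2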
GFP autofluor = flagged as fluorescent in myeloid differentiation counter-screen; actives 7.4% (n = 2,300); ER-HoxA9 myeloid progenitors, no estrogen, GFP autofluorescence flow cytometry; vehicle wells 0%, positive control 100%; shares compounds with Myeloid diff MLP; AID 651707; fluorescence response, % (concentration not given with the values);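 active means over 5% cells positive for green fluorescent reporter, or over 2% positive for both it and APC stain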;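 further: range taken on the double positive population between DMSO and positive control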
NOD2-RIPK2 conf = NOD2-RIPK2 interaction inhibition confirmed | CHO cells, NOD2-RIPK2 BLA complementation, CCF4 FRET | shares compounds with NOD2 RIPK2 PPI | actives 70% (n = 1,200) | inhibition, % at 4.98 µM | AID 624370;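 active means mean inhibition across replicates above a set limit taken from the earlier primary screen, cut at about 21% in these data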;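 further: 0% = DMSO-only wells and the high end = clavulanate BLA-blocked wells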
BLA counter-2 = hits BLA reporter in NOD2-RIPK2 inhibitor counterscreen; shares compounds with NOD2 RIPK2 PPI; CHO BLA reporter, CCF4 FRET ratio; inhibition, % at 4.98 µM; actives 57% (n = 1,200); AID 624371;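 active means mean inhibition above the low-control mean inhibition plus three low-control SD, cut at about 11% in these data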;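 further: 0% = DMSO only wells and 100% = clavulanate high control wells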
* marks the source's active call; other numbers are inactive results.

What do the screens show for `CC1(c2nnnn2Cc2ccccc2)CCC(=O)N1CCOc1ccccc1` (stereo not given)?
NOD2 RIPK2 PPI: -1; Myeloid diff MLP: inactive

What do the screens show for `Cc1cc(C)c(C)c(S(=O)(=O)N2CCC(C(=O)Nc3ccc(S(=O)(=O)N4CCOCC4)cc3)CC2)c1C`?
NOD2 RIPK2 PPI: -5; TLR9-MyD88 block: -14; Myeloid diff MLP: inactive; Myeloid diff: inactive; GFP autofluor: 0

How did C[C@H](CO)N1C[C@H](C)[C@@H](CN(C)C(=O)c2cc(-c3ccccc3)on2)OCc2cn(nn2)CCCC1=O do in these assays?
NOD2 RIPK2 PPI: 1; TLR9-MyD88 block: -2; Myeloid diff MLP: inactive

How did Cc1ccc(C2=CC(c3ccccc3)n3ncnc3N2)cc1 (stereo not given) do in these assays?
NOD2 RIPK2 PPI: 52*; TLR9-MyD88 block: 41*; Myeloid diff MLP: inactive; TLR9-MyD88 cf: 9; BLA counter-1: 6; TLR9 CHO cytotox: -2; NOD2-RIPK2 conf: 19; BLA counter-2: 21*

How did O=C(Nc1cccc2c1C(=O)NC2=O)c1ccc(S(=O)(=O)N2CCCC2)cc1 do in these assays?
NOD2 RIPK2 PPI: 22*; TLR4 MyD88 comp: 22; TLR9-MyD88 block: 38*; Myeloid diff MLP: inactive; TLR9-MyD88 cf: 9; BLA counter-1: 13; TLR9 CHO cytotox: 4; NOD2-RIPK2 conf: 34*; BLA counter-2: 43*

Results for COC(=O)c1cc(C#N)c(N2CCOCC2)nc1C ?
NOD2 RIPK2 PPI: -7; TLR4 MyD88 comp: -5; TLR9-MyD88 block: 22*; Myeloid diff MLP: inactive; TLR9-MyD88 cf: -4; BLA counter-1: -4; TLR9 CHO cytotox: 0

How did COC(=O)[C@]12CCCCC=C1N(CCc1ccc(OC)c(OC)c1)C(=O)[C@H](CC(=O)NCc1cccc(C(F)(F)F)c1)C2 do in these assays?
NOD2 RIPK2 PPI: -20; Myeloid diff MLP: inactive

How did Cc1cc2nc(/N=C(\N)NC(=O)C(C)C)nc(C)c2cc1C do in these assays?
NOD2 RIPK2 PPI: -11; TLR9-MyD88 block: 0; Myeloid diff MLP: inactive; Myeloid diff: inactive; GFP autofluor: 0

What do the screens show for `C[C@@H]1CN([C@@H](C)CO)C(=O)CCCn2cc(nn2)CO[C@H]1CN(C)S(=O)(=O)c1ccc(Cl)cc1`?
NOD2 RIPK2 PPI: -14; TLR9-MyD88 block: -15; Myeloid diff MLP: inactive

Results for CCCC(=O)NC(=S)Nc1ccc(N2CCOCC2)c(Cl)c1 ?
NOD2 RIPK2 PPI: -1; TLR4 MyD88 comp: 6; TLR9-MyD88 block: 6; Myeloid diff MLP: inactive; Myeloid diff: inactive; GFP autofluor: 0

How did Cc1ccc(CC(=O)Nc2ccc(S(=O)(=O)Nc3nccc(C)n3)cc2)cc1 do in these assays?
NOD2 RIPK2 PPI: -5; TLR9-MyD88 block: 3; Myeloid diff MLP: inactive; Myeloid diff: inactive; GFP autofluor: 1

Results for S=C(NC1CC1)NC1CCCc2ccccc21 (stereo not given) ?
NOD2 RIPK2 PPI: 9; TLR4 MyD88 comp: 3; TLR9-MyD88 block: 9; Myeloid diff MLP: inactive; Myeloid diff: inactive; GFP autofluor: 0

Results for O=C(Nc1ccon1)C1CCN(S(=O)(=O)c2cccs2)CC1 ?
NOD2 RIPK2 PPI: -2; TLR4 MyD88 comp: -8; TLR9-MyD88 block: 2; Myeloid diff MLP: inactive; Myeloid diff: inactive; GFP autofluor: 1

Results for Cc1ccccc1-c1cc2nc(NCc3ccc4occc4c3)n(C)c(=O)c2s1 ?
NOD2 RIPK2 PPI: -6; Myeloid diff MLP: inactive

What do the screens show for `CC1=Nc2cc(C(=O)NCC3CCCO3)ccc2Sc2ccc(Br)cc21` (stereo not given)?
NOD2 RIPK2 PPI: 4; TLR9-MyD88 block: 2; Myeloid diff MLP: inactive; Myeloid diff: inactive; GFP autofluor: 1

What do the screens show for `CC/C(=C1/C(=O)CC(C)(C)C(C(=O)OC)C1=O)N1CCCC1` (stereo not given)?
NOD2 RIPK2 PPI: -2; TLR4 MyD88 comp: 3; TLR9-MyD88 block: -4; Myeloid diff MLP: inactive; Myeloid diff: inactive; GFP autofluor: 0

What do the screens show for `CC1=CC(=O)C(Sc2ccc(C)cc2)=CC1=O`?
NOD2 RIPK2 PPI: 5; TLR9-MyD88 block: 17; Myeloid diff MLP: inactive

Results for COc1ccccc1NS(=O)(=O)c1cccc(NC(=O)C2CC(=O)N(Cc3ccccc3)C2)c1 (stereo not given) ?
NOD2 RIPK2 PPI: -10; TLR4 MyD88 comp: 0; TLR9-MyD88 block: 24*; Myeloid diff MLP: inactive; TLR9-MyD88 cf: -2; BLA counter-1: 0; TLR9 CHO cytotox: 1

What do the screens show for `C=CC(=O)Nc1cccc(Nc2nc(N[C@H]3CC[C@H](N(C)C)CC3)nc3c2ncn3C(C)C)c1`?
NOD2 RIPK2 PPI: -2; TLR9-MyD88 block: 1; Myeloid diff MLP: inactive

Results for COc1cc2c(cc1OC)C(=O)C(Br)CC2 (stereo not given) ?
NOD2 RIPK2 PPI: -4; TLR9-MyD88 block: 0; Myeloid diff MLP: inactive

Results for Nc1ncnc2c1ncn2[C@@H]1O[C@H](C(=O)NCc2ccc(OC(F)(F)F)cc2)[C@@H](O)[C@H]1O ?
NOD2 RIPK2 PPI: 7; Myeloid diff MLP: inactive

What do the screens show for `CCOC(=O)[C@H]1[C@H]2COc3ccc(Br)cc3[C@H]2N2C(=O)CN(Cc3ccc(Cl)cc3)C(=O)[C@@]12C`?
NOD2 RIPK2 PPI: 3; TLR9-MyD88 block: 0; Myeloid diff MLP: inactive

Results for Cn1c(=O)c([N+](=O)[O-])c(Cl)c2ccccc21 ?
NOD2 RIPK2 PPI: 86*; TLR4 MyD88 comp: 9; TLR9-MyD88 block: 47*; Myeloid diff MLP: inconclusive; TLR9-MyD88 cf: 62*; BLA counter-1: 7; TLR9 CHO cytotox: 97*; NOD2-RIPK2 conf: 93*; BLA counter-2: 27*

How did CC(C)(C)NCC(O)Cn1cc(C=O)c2ccccc21 (stereo not given) do in these assays?
NOD2 RIPK2 PPI: -10; TLR4 MyD88 comp: 5; TLR9-MyD88 block: 12; Myeloid diff MLP: inactive; Myeloid diff: inactive; GFP autofluor: 0

Results for O=[N+]([O-])c1cnc(Sc2ccncn2)s1 ?
NOD2 RIPK2 PPI: 80*; TLR9-MyD88 block: 31*; Myeloid diff MLP: inconclusive; TLR9-MyD88 cf: 46*; BLA counter-1: 1; TLR9 CHO cytotox: 99*

How did CN(C)c1ccc(/C=C2\Oc3ccc(C#Cc4cccc(N)c4)cc3C2=O)cc1 do in these assays?
NOD2 RIPK2 PPI: 49*; TLR9-MyD88 block: 45*; Myeloid diff MLP: inactive; TLR9-MyD88 cf: 53*; BLA counter-1: 60*; TLR9 CHO cytotox: 4; Myeloid diff: inactive; GFP autofluor: 98*; NOD2-RIPK2 conf: 71*; BLA counter-2: 78*

High-throughput results as filed in PubChem.
